# Screening data deposited in PubChem BioAssay by National Center for Advancing Translational Sciences (NCATS).
# IL1B secr inh: blocks inflammasome-driven IL-1 beta release | THP-1 LPS/ATP IL-1B secretion, AlphaLISA, 16 h; stronger effect = lower value | activity change, % at 57.5 µM | hit rate 4.7% among 360,000 | AID 743279; in the data active means activity change below about -50%; inconclusive means mostly about -30% to -49%
#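 THP-1 cells pretreated 1 hr with compounds (up to 57.5 uM final), then stimulated with LPS (250 ng/mL final) plus ATP (1.25 mM final); secreted IL-1B measured by AlphaLISA after 16 hr, decreased signal indicating inhibition.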
# ATXN2 expr inh: reduces ATXN2 reporter expression in HEK-293 cells; Potency, µM (top dose mostly 57 µM), most hits filed as inhibitors; hit rate 0.72% among 360,000; HEK-293 ATXN2-luciferase reporter, luminescence, 24 h; further: nearly all actives have a fitted effect of over 55% in size
#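 qHTS (up to 57 uM final) was run with 24 h compound exposure of reporter cells at 37 °C. Each well was multiplexed: SteadyGlo luminescence measured ATXN2-luciferase expression after a fluorogenic Gly-Phe-AFC viability readout (25 uM final).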
# D3 ag: activates the human D3 dopamine receptor | P35462 | D3R DiscoveRx beta-arrestin cells, luminescence, 90 min | max activation, % | hit rate 0.58% among 410,000; in the data active means max activation above about 30%
# Target sequence (P35462 whole entry, looked up): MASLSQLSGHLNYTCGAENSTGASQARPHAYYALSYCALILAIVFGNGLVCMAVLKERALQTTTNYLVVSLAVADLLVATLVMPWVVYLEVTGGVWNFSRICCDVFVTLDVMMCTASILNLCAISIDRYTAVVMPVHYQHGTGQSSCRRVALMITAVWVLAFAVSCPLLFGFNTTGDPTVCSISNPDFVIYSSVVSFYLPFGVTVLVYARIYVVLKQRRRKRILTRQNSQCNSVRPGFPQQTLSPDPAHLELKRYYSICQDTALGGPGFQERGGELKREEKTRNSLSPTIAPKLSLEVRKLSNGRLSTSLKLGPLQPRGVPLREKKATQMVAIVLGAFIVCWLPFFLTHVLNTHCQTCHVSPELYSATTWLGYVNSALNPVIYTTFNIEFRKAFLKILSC
#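 Agonist mode: compounds and dopamine controls were applied to plated cells for 90 min at 37 degrees C after an overnight attachment at 1500 cells/well. Luminescent read-out followed 30 - 60 minutes at room temperature with DiscoveRx detection reagent.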
# Integrin act MD: activates integrin-mediated alleviation for muscular dystrophy | alpha7betagal myoblasts, beta-gal FDG fluorescence, 48 h | Potency, µM (series often up to 38.3 µM), usual class: activators | hit rate 0.064% among 350,000; further: nearly all actives have a fitted effect of over 60% in size
#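 Alpha7betagal+/- myoblasts (passage 13) were plated 16-24 hr, then exposed to compounds (1:260 dilution of DMSO stock) for 48 hours at 37C. After MPER lysis, β-galactosidase reporter activity was read as FDG fluorescence (ex 480/em 540) after 30 minutes.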
# DRD3 antagonist: blocks the human D3 dopamine receptor; D3R cells, DiscoveRx beta-arrestin luminescence, antagonist mode; stronger effect = lower value; max response, negative = inhibition, %; hit rate 2.5% among 360,000; in the data active means max response below about -50%; inconclusive means no clear call, values can overlap the other calls
#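 Cells expressing the human receptor were seeded at 1500 cells/well, incubated overnight at 37 degrees C in 5% CO2, then exposed to library compounds with dopamine controls for 90 minutes at 37 degrees C before luminescent detection.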
# ATXN viability: viability counter-screen for ATXN expression inhibitors; S2 cells (HEK-293 line with an ATXN2-luciferase reporter) viability, CellTiter-Fluor protease fluorescence, 24 h; Potency, µM (top dose mostly 56.7 µM), hits mostly cytotoxic; hit rate 0.49% among 400,000; AID 651635; further: nearly all actives have a fitted effect of over 40% in size
# Hits are given with their value; n = inactive; u = inconclusive; x = no result given; [ ] = dose if it differs, or a comment. Compounds with a hit are over-represented: about 7% of the library has one in this group of screens. Unless noted, the call rests on the fitted dose curve; in most records, active means well fitted curve in the direction sought with a large enough effect; inconclusive means small, poorly fitted or top-dose-only effect, or another doubt; inactive means no such curve, though single readings can be large; an effect the other way counts as inactive or inconclusive.
SMILES,IL1B secr inh,ATXN2 expr inh,D3 ag,Integrin act MD,DRD3 antagonist,ATXN viability
CN1CCN(CC#CCOc2ccc(Cl)cc2)CC1,n,x,n,n,n,n
COc1ccc(CCN)cc1OC,n,n,n,n,n,n
O=C1NC(=O)N(Cc2ccccc2)C(=O)/C1=C\c1ccco1,n,n,n,n,n,n
COc1cc(C)cc(CN2CC=C(c3ccccc3)CC2)c1O,n,x,n,n,u,u
O=P(O)(O)C(Cl)(Cl)P(=O)(O)O,x,x,n,x,x,x
COc1ccc(C(c2nnnn2-c2c(C)cccc2C)N2CCC(n3c(=O)[nH]c4ccccc43)CC2)cc1 (centres undefined),-92,u,n,x,n,u
O=C(CCN1CCN(c2ccccc2)CC1)c1ccc(Br)cc1,n,x,n,u,-60,x
O=C1NC(=O)C(CCc2ccncc2)(CCc2ccccn2)C(=O)N1c1ccc(Br)cc1 (centres undefined),n,n[11.3 µM],n,n,n,n
CCOC(=O)[C@]12Cc3ccsc3[C@H]1N(Cc1ccccc1)C(=O)c1ccccc12,n,u,n,n,n,n
CCOC(=O)[C@]12Cc3cc(C)ccc3[C@H]1N(C)C(=O)c1ccccc12,n,n,n,x,n,u
COc1ccc(C(c2nnnn2-c2c(C)cccc2C)N2CCC3(CC2)C(=O)NCN3c2ccccc2)cc1 (centres undefined),-64,u,n,x,-54,u
COc1ccc(CCn2c(O)c(C=Nc3ccc(NC(C)=O)cc3)c(=O)[nH]c2=O)cc1OC,n,n,n,n,n,n
Cc1cccc(C)c1-n1nnnc1C(c1cc2ccccc2o1)N1CCC(n2c(=O)[nH]c3ccccc32)CC1 (centres undefined),n,5.6µM,n,x,n,u
O=C(c1ccc(C(F)(F)F)cc1)C1CCCN(C2CCSCC2)C1 (centres undefined),n,n,n,n,-57,n
Oc1cccc[c]1[Hg][Cl],x,x,n,x,x,x
CCCc1c(-c2ccccc2F)ncn1CCc1ccccc1OC,-69.8,u,n,x,n,u
CCOc1cccc(=NC2CCCCC2)c2c(C)n(C)c(C)c12,-97.3,u,n,n,n,u
O=C1Nc2ccccc2/C1=C/c1cnc[nH]1,n,u,n,n,n,n
CCOc1ccccc1CN1C2CCC1CC(c1ccc(C)cc1)C2 (centres undefined),n,n,n,n,-70,u
Cc1cccc(C)c1-n1nnnc1C(c1ccccc1OC(F)(F)F)N1CCC(n2c(=O)[nH]c3ccccc32)CC1 (centres undefined),-81,n,n,x,n,n
Cc1ccc(CN2C(=O)NC(=O)C3(Cc4c(nc5ccccn5c4=O)N4CCCCCC43)C2=O)cc1 (centres undefined),n,n,54.0,n,n,n
CCOC(=O)[C@]12Cc3cc(OC)ccc3[C@H]1N(C(C)C)C(=O)c1cc(OC)ccc12,-116.6,u,n,x,u,14.1µM
NC1=C([N+](=O)[O-])C(c2ccc3c(c2)OCO3)c2c(c3ccccc3oc2=O)O1 (centres undefined),n,n,n,u,n,n
NP(=O)(OCC(F)(F)F)Oc1ccccc1 (centres undefined),n,n,n,n,n,n
Cc1ccc(CN2CCSc3ccc(C(=O)N4CCC5(CC4)OCCO5)cc32)cc1,u,n,n,n,n,n
SMILES,IL1B secr inh,ATXN2 expr inh,D3 ag,Integrin act MD,DRD3 antagonist,ATXN viability
NCCc1ccc(OCc2ccccc2)c(OCc2ccccc2)c1,-81.9,u,n,n,n,n
O=C1NC2C(=CC(O)C(O)C2O)c2cc3c(cc21)OCO3 (centres undefined),-101.2,0.947µM,n,n,n,u
CCC(=NCC1CCCO1)c1c(O)n(-c2ccccc2)c(=O)[nH]c1=O (centres undefined),n,n,n,n,u,n
CCOC(=O)[C@]12Cc3cc(OC)ccc3[C@H]1N(C1CCCCC1)C(=O)c1ccccc12,-121.7,4.47µM,n,x,-63.8,7.08µM
CC(=O)O/C(=C1\CC2C3CC=C4CC(OC(C)=O)CCC4(C)C3CCC2(C)C1=O)C(F)(F)F (centres undefined),n,n,n,n,-70,n
Clc1ccc(CCC(Cn2ccnc2)Sc2c(Cl)cccc2Cl)cc1 (centres undefined),n,u,n,x,n,u
O=C(Nc1ccc(Cl)cc1)Nc1ccc(Cl)c(Cl)c1,-87.3,u,n,n,n,u
O=C(Oc1ccc([N+](=O)[O-])cc1)N1CCN(Cc2cccc(Oc3ccccc3)c2)CC1,x,n,x,x,x,x
CN(C(=O)Oc1ccc([N+](=O)[O-])cc1)c1ccccc1,-56,n,n,n,n,n
O=C(c1ccc2c3c(cccc13)CC2)C1CCCN(CC2CC2)C1 (centres undefined),-116.8,n,n,n,-80.8,n
Cc1ccc(C)c(CN2C(=O)c3ccccc3Sc3ccc(C(=O)N4CCC5(CC4)OCCO5)cc32)c1,x,x,n,x,x,x
C=C1C(=O)OC2CC3(C)OC3CCC(C)=CC(OC(C)=O)C12 (centres undefined),-100,u,n,n,-52,x
CCOC(=O)[C@]12Cc3c(cc(OC)c(OC)c3OC)[C@H]1N(C(C)C)C(=O)c1cc(OC)ccc12,-113.3,17.8µM,n,x,n,14.1µM
C#CCOCCOCCOCCNc1nc(N2CCN(C(=O)CCCCCCCCCCNC(=O)[C@H]([C@@H](C)CC)n3cc(CCCCN=C(N)N)nn3)CC2)nc(N2CCN(C(=O)CCCCCCCCCCNC(=O)[C@H](CO)n3cc(CCCCCN)nn3)CC2)n1,-73,28µM,n,n,n,16µM
O=C(Nc1ccccc1)N(Cc1ccc2c(c1)OCO2)C1CCN(Cc2ccccc2)CC1,x,n,n,x,x,n
COC(=O)C1=C(c2cccc(C#N)c2)C[C@@H]2CC[C@H]1N2C(=O)NCC1CC1,n,n,n,n,n,n
O=C1NC(=O)N(c2ccccc2)C(=O)/C1=C\c1ccc([N+](=O)[O-])s1,-69,n,n,n,n,n
CCN1CCN(S(=O)(=O)c2ccc(Cl)c(C(=O)N(CC)CC(=O)Nc3ccc(OC)cc3)c2)CC1,n,u,n,n,-163,u
COc1cccc(NP(=O)(Oc2ccccc2)Oc2ccccc2)c1,u,n,n,n,n,n
CCOC(=O)[C@]12Cc3cc(OC)c(OC)cc3[C@H]1N(Cc1ccccc1)C(=O)c1ccccc12,n,n,n,n,n,n
Cc1cccc(C)c1-n1nnnc1C(c1ccccc1)N1CCC2(CC1)C(=O)NCN2c1ccccc1 (centres undefined),u,u,n,x,n,u
COc1ccc2c(c1)c(CCN)c(C)n2Cc1ccccc1,-52,u,n,n,n,u
O=C1CC(N2CCC(n3c(=O)[nH]c4ccccc43)CC2)C(=O)N1Cc1ccccc1 (centres undefined),n,n,n,n,n,n
CCS(=O)(=O)C(C)(C)S(=O)(=O)CC,x,n,n,x,x,n
CCN(CC)C(=O)COc1cc(C)cc2oc(=O)c3c(c12)CCCC3,-50,n,n,n,n,n
CCCCn1c(C)c(C(=O)OCC)c2c(CN3CCOCC3)c(O)ccc21,-60,u,n,n,n,u
CCCCCSc1cc(OC)c(CCN(C)C)cc1OC,u,n,n,n,n,n
CCCOC(=O)C1C2CCC(O2)C1C(=O)O (centres undefined),n,n,n,n,n,n
